Some test systems named below: HCT-15 colon; HT29 colon; SNB-75 CNS; SNB-19 CNS; U251 CNS; PC-3 prostate; SK-MEL-5 melanoma; UACC-62 melanoma; SK-MEL-28 melanoma; LOX IMVI melanoma.
What all share (test): NCI-60 one-dose screen, 48 h (100 = growth as untreated, 0 = no growth, -100 = all killed)
Details in all cases: 10 µM unless noted

Compounds without any hit were thinned out: in the full panel of roughly 83,000, 20% have a hit.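 Method: cells in 96-well plates; compound added at one concentration; 48 h incubation; percent growth measured; values under 10 scored active.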 Unmarked numbers belong to inactive results. Calls of active or inactive are those of the source.

As for `CC(=O)N(CC(O)CO)c1c(I)c(C(=O)NCCO)c(I)c(C(=O)NCC(O)CO)c1I` (stereo not drawn), the growth with HCT-15 colon was 96.4%; with HT29 colon it was 99.9%; in the assay on SNB-75 CNS it was 95.6%; in the assay on SNB-19 CNS it was 106%; in the assay on U251 CNS it was 100%; with PC-3 prostate it was 81.3%. The growth is 91.7% with SK-MEL-5 melanoma, 111% in the assay on UACC-62 melanoma and 112% in the assay on SK-MEL-28 melanoma.

For `COc1c(O)c2c3c(c1OC)-c1ccccc1CC3N(S(=O)(=O)c1ccc(C)cc1)CC2` (stereo not drawn), the growth in the assay with HCT-15 colon was 37.3%; with HT29 colon, 121%; with SNB-75 CNS, 22.8%; in the assay on SNB-19 CNS it was 61.6%; in the assay with U251 CNS, 22.5%; in the assay on PC-3 prostate it was 48.5%. Further, the growth in the assay with SK-MEL-5 melanoma was 21.8%; in the assay on UACC-62 melanoma, 58%; in the assay on LOX IMVI melanoma, 51.7%; in the assay with SK-MEL-28 melanoma it was 53.2%.

Turning to `CN1CCN(C)c2cncc(Br)c2C1=O`, the growth is 105% with HCT-15 colon; 107% in the assay on HT29 colon; 101% with SNB-75 CNS; 106% in the assay on SNB-19 CNS; 106% with U251 CNS; 103% with PC-3 prostate. The growth is 101% in the assay with SK-MEL-5 melanoma, 105% in the assay with UACC-62 melanoma, 102% in the assay on LOX IMVI melanoma and 110% in the assay on SK-MEL-28 melanoma.

Take `Cc1ccc2nc(NC(=O)CSC(=S)N3CCN(C)CC3)sc2c1`: the growth was 102% in the assay with HCT-15 colon; 106% in the assay with HT29 colon; 90.8% in the assay on SNB-75 CNS; 108% in the assay with SNB-19 CNS; 108% with U251 CNS; 95.6% in the assay with PC-3 prostate. Further, the growth in the assay with SK-MEL-5 melanoma is 107%; in the assay with LOX IMVI melanoma, -72.3% (active); in the assay on SK-MEL-28 melanoma, 116%.

`Cc1ccc(C(=O)Nc2ccccc2N)cc1`: the growth in the assay on HCT-15 colon was 88%; with HT29 colon, 79.4%; in the assay on SNB-75 CNS, 82.8%; with SNB-19 CNS it was 81.9%; with U251 CNS it was 74.8%; with PC-3 prostate, 70.9%. Also, the results for the growth in the assay with UACC-62 melanoma and in the assay on LOX IMVI melanoma were 52.1% and 89.5%, respectively.

Take `NC(=S)N/N=C1\c2ccccc2-c2c(F)c(F)c(F)c(F)c21`: the growth was 62.8% in the assay with HCT-15 colon; 52.8% with HT29 colon; 95.7% in the assay on SNB-75 CNS; 89% in the assay with SNB-19 CNS; 63.9% in the assay on U251 CNS; 80.3% with PC-3 prostate. The growth in the assay with SK-MEL-5 melanoma is 102%; with UACC-62 melanoma, 93.4%; in the assay with LOX IMVI melanoma it was 86.6%; with SK-MEL-28 melanoma, 113%.

As for `O=c1ccc2ccccc2o1`, the growth in the assay on HCT-15 colon is 98%; with HT29 colon it was 102%; with SNB-75 CNS, 89.4%; in the assay with SNB-19 CNS, 112%; with U251 CNS, 104%; with PC-3 prostate, 82.2%. Moreover, the growth in the assay on SK-MEL-5 melanoma was 107%; in the assay on UACC-62 melanoma, 98.4%; in the assay with LOX IMVI melanoma, 109%; with SK-MEL-28 melanoma, 108%.

`Clc1ccccc1Nc1ccc2nnc(-c3ccncc3)n2n1`: the growth was 91.8% with HCT-15 colon; 99.2% with HT29 colon; 96.2% in the assay with SNB-75 CNS; 107% in the assay on SNB-19 CNS; 97.4% with U251 CNS; 75.7% in the assay on PC-3 prostate. The growth in the assay with SK-MEL-5 melanoma is 97.9%; in the assay on UACC-62 melanoma it was 98.4%; in the assay with LOX IMVI melanoma, 96.1%; in the assay with SK-MEL-28 melanoma, 122%.

For `N#Cc1c(O)c2c(c(O)c1C#N)C(=O)c1ccccc1C2=O`, the growth is 26.9% in the assay on HCT-15 colon; 0.694% (active) with HT29 colon; 145% in the assay with SNB-75 CNS; 70.8% in the assay on SNB-19 CNS; 3.42% (active) with U251 CNS; 14.3% in the assay with PC-3 prostate. The growth with SK-MEL-5 melanoma is -73.1% (active); in the assay on UACC-62 melanoma, -17.3% (active); with SK-MEL-28 melanoma it was 5.91% (active).

In the case of `O=C(NCc1ccco1)C1CCN(S(=O)(=O)c2ccc(Cl)cc2)CC1`, the growth is 70.6% in the assay on HCT-15 colon; 83.2% in the assay with HT29 colon; 72.2% in the assay on SNB-75 CNS; 84.3% in the assay with SNB-19 CNS; 83% in the assay with U251 CNS; -43.6% (active) with PC-3 prostate. Also, the growth in the assay with SK-MEL-5 melanoma is 75.7%; in the assay with UACC-62 melanoma it was 69.8%; with LOX IMVI melanoma, 77.1%; in the assay with SK-MEL-28 melanoma, 85.5%.

As for `O=[N+]([O-])c1ccc(O)c2ncccc12`, the growth was 31.5% in the assay on HCT-15 colon; 81% in the assay on HT29 colon; 84.1% in the assay on SNB-75 CNS; 37.9% in the assay on SNB-19 CNS; 34.2% in the assay on U251 CNS; 37.9% in the assay with PC-3 prostate. For the same compound, the growth with SK-MEL-5 melanoma is 56.4%; with UACC-62 melanoma it was 29.1%; with LOX IMVI melanoma, 46.8%; in the assay with SK-MEL-28 melanoma, 81.7%.

`Oc1cccc(Nc2nc(-c3ccccn3)cs2)c1`: the growth in the assay on HCT-15 colon is 78.3%; in the assay on HT29 colon, 112%; in the assay on SNB-75 CNS, 94.3%; with SNB-19 CNS it was 98.8%; in the assay with U251 CNS, 101%; in the assay on PC-3 prostate, 94.5%. Further, the figures for the growth with SK-MEL-5 melanoma, with LOX IMVI melanoma and in the assay on SK-MEL-28 melanoma were 91.1%, 93.9% and 111%, respectively.

Take `O=C1C(OCCOc2ccccc2)=C(OCCOc2ccccc2)C(=O)c2ccccc21`: the growth with HCT-15 colon is 26.7%; in the assay with HT29 colon, 107%; in the assay with SNB-75 CNS, 69.4%; in the assay with SNB-19 CNS, 57.6%; in the assay with U251 CNS, 18.9%; in the assay with PC-3 prostate, 44.4%. Further, the growth with SK-MEL-5 melanoma was 13.6%; in the assay on LOX IMVI melanoma it was 22.6%; in the assay with SK-MEL-28 melanoma it was 93.5%.

Source of the values: PubChem BioAssay (NCI).
